Screening data from PubChem.
The list is not random: actives were taken first. Their share in the collection is about 1%.
E-sel TNF inh: TNF alpha driven E-selectin expression inhibition; inhibition, % at 2 µM; HUVEC TNFa-induced E-selectin immunofluorescence, high content; hit rate 0.71% among 120,000;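 active = inhibition above the batch mean plus 3 SD, and confirmed as a hit on visual image review, cut at about 43% in these data; inconclusive = passes the inhibition cutoff but fails visual image review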;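 note: 0% = TNF-stimulated DMSO wells and 100% = unstimulated control wells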
VCAM1 TNFa inh: reduces TNF alpha induced VCAM1 expression in HUVEC. HUVEC TNFa-induced VCAM-1 immunofluorescence, high-content imaging. inhibition, % at 2 µM. hit rate 0.48% among 95,000;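 active = inhibition above the batch mean plus 3 SD, with images confirmed as a hit by eye, cut at about 37% in these data; inconclusive = inhibition above that limit but hit not confirmed in images; inactive = inhibition not above that limit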;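 note: 0% = TNF-stimulated DMSO wells and 100% = unstimulated control wells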
HUVEC tox TNFa: toxic to HUVEC cells under TNF alpha stimulation. HUVEC TNFalpha-stimulated, Hoechst cell count, imaging. cell count reduction, % at 2 µM. hit rate 0.17% among 93,000. AID 848;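 active = cell count reduction exceeding the screen mean by over 5 SD, scaled to untreated wells per plate, cut at about 78% in these data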;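 note: cells counted after 24 h of TNF alpha exposure following the 1 h pretreatment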
cytoskel mod: alters cytoskeleton assembly in HUVEC cells. HUVEC TNFa F-actin phalloidin imaging, high content. inhibition, % at 2 µM. hit rate 0.18% among 91,000;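 active = inhibition above the batch mean plus 3 SD and confirmed as a hit by visual image inspection, cut at about 30% in these data, passing the limit was not always enough; inconclusive = above the inhibition threshold but rejected on visual inspection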
* = called active by the depositor; ? = inconclusive; / = no result given.

SMILES | E-sel TNF inh | VCAM1 TNFa inh | HUVEC tox TNFa | cytoskel mod
CCOC(=O)c1cnc(-n2nc(C)cc2C)nc1NCCO | 2 | 5 | -4 | -10
O=S1(=O)CCN(C(CO)c2ccccc2)CC1 (centres undefined) | -11 | / | / | /
COC(=O)CSc1nc(N)c(C#N)c(C(C)C)c1C#N | -1 | -13 | -16 | -16
CCC(=O)Nc1nnc(-c2ccccn2)o1 | 68* | / | / | /
CCOC(=O)c1ccc(Nc2cc(C)nc(N3CCOCC3)n2)cc1 | 67* | -9 | -40 | -17
COC(=O)CSc1nc(N)nc(C)c1Br | 63* | 10 | -4 | -29
O=C(COc1cccc2ccccc12)NCc1cccnc1 | 19 | / | / | /
COC(=O)c1c(NC(=O)c2ccc(S(=O)(=O)N3CCOCC3)cc2)sc2c1CCN(C)C2 | 17 | 54* | 7 | -20
C=CCn1c(CSCc2ccc(C)cc2)nnc1SCC(=O)NCc1ccccc1 | -9 | 2 | -12 | 6
CC(C)(C)NC(=O)CSc1nc2ccc(NC(=O)CSc3nnc(N)s3)cc2s1 | -7 | / | / | /
CCN1C(=O)/C(=C\c2cn(-c3ccccc3)nc2-c2cccnc2)SC1=S | 83* | / | / | /
O=C(Cn1ncc2c(=O)oc3ccccc3c21)N1CCc2ccccc2C1 | 90* | / | / | /
Cc1ccc(CNc2ccc(S(=O)(=O)N3CCOCC3)cc2[N+](=O)[O-])cc1 | 76* | / | / | /
CCOc1ccc(OCC)c(NC(=O)CN2CCN(c3cccc(C)c3)CC2)c1 | 95* | / | / | /
Nc1ccc2c3c(cccc13)CC2 | / | 20 | -3 | 51*
CCS(=O)(=O)NCC(c1ccco1)N1CCN(c2ccccc2)CC1 (centres undefined) | 70* | / | / | /
COC(=O)CNC(=O)Cn1ccc2ccccc2c1=O | -34 | -1 | -28 | 49
COc1ccc(S(=O)(=O)NC(CC(=O)NCc2ccco2)C(C)C)cc1 (centres undefined) | / | ? | 100* | ?
O=C1C(=O)c2ccc(-c3ccccc3)cc2-c2ccccc21 | -28 | 64* | 22 | -21
COc1ccc([N+](=O)[O-])cc1N(CC1CO1)S(=O)(=O)c1ccc(C)cc1 (centres undefined) | 1 | / | / | /
CCCc1c(O)c2ccccc2[nH]c1=O | 52* | -2 | -10 | 1
COc1ccc(NC(=O)C(c2cc3c(cc2[N+](=O)[O-])OCO3)N(C)c2ccccc2)cc1 (centres undefined) | 42 | / | / | /
O=C(NC(C(=O)c1ccccc1)N1CCOCC1)c1ccccc1 (centres undefined) | 100* | / | / | /
Cc1ccc(OCc2nnc(N)s2)cc1 | 8 | / | / | /
O=S(=O)(/C(=C/c1ccc(C(F)(F)F)cc1)c1nc2ccccc2[nH]1)c1ccccc1 | 99* | / | / | /
SMILES | E-sel TNF inh | VCAM1 TNFa inh | HUVEC tox TNFa | cytoskel mod
Cc1cc(NC(=O)CSc2nnc(Cc3ccccc3)n2C)no1 | 44* | 17 | -20 | 19
CS(=O)(=O)N1CCc2cc(-c3csc(NC(=O)Cc4cccs4)n3)ccc21 | 93* | -3 | -34 | 48
O=C(NCc1nnc(SCC(=O)N2CCCc3ccccc32)o1)c1ccco1 | -25 | / | / | /
COCCNC(=O)c1c[nH]c2cc(OC)c(OC)cc2c1=O | 3 | -1 | -22 | 22
Brc1ccc(C2=Nn3c(nnc3-c3cccnc3)SC2)s1 | 5 | 2 | -30 | 0
COc1cc(C2C(C#N)=C(N)Oc3cc(C)n(CCc4ccccc4)c(=O)c32)cc2c1OCO2 (centres undefined) | 95* | / | / | /
Cc1ccc(-n2ncc3c(N4CCN(c5ccccc5)CC4)ncnc32)c(C)c1 | -4 | 96* | / | 5
CCOC(=O)N1CCC(N(CCCOC)C(=O)Nc2ccc(CC)cc2)CC1 | 15 | -26 | 12 | -7
COc1ccc(OCC(=O)Nc2ccc(N3CCN(C(=O)c4ccccc4C)CC3)cc2)cc1 | 9 | / | / | /
COCCNC(=O)C(c1cccs1)N(Cc1ccccc1)C(=O)Cn1nnc2ccccc21 (centres undefined) | 14 | 11 | -12 | -3
COc1ccc2c(c1)O[C@@H](c1cccc(C(F)(F)F)c1)[C@H](OC(=O)NCCc1ccc(OC)c(OC)c1)C2=O | -27 | / | / | /
COc1ccc2nc(SCCN(C)C)[nH]c2c1 | -40 | / | / | /
COc1ccccc1Nc1ncnc2nc[nH]c12 | / | 3 | -18 | 8
CC(C)NC(=O)NC(=O)COC(=O)c1ccc(F)cc1F | 3 | / | / | /
Cn1c(=O)[nH]c(=O)c2c1ncn2CCN1CCOCC1 | 7 | -3 | -16 | -16
Cc1ccc(-n2[nH]c(C)c(/C=N/Nc3ccc([N+](=O)[O-])cc3[N+](=O)[O-])c2=O)cc1 | 4 | / | / | /
COC(=O)N/N=C\c1ccc(-c2cc(Cl)c(Cl)cc2Cl)o1 | 7 | / | / | /
Cc1ccc(CSc2ncccc2C(=O)O)cc1 | 5 | -2 | -24 | 4
O=C(Nc1ccc(F)cc1)N1CCOCC1 | 77* | -3 | -4 | 36
O=C(CCCCCN1C(=O)c2ccccc2C1=O)Nc1ccccc1 | -1 | 9 | -24 | -2
C/C(=N\NC(=O)CC1N=C(Cc2ccccc2)NNC1=O)c1ccc(C)cc1 (centres undefined) | 100* | 15 | 52 | -17
CC(=O)NC(=S)Nc1ccccc1C(=O)Nc1ccccc1 | 10 | / | / | /
CN(C)C(=O)CSc1nnc(Cc2ccc([N+](=O)[O-])cc2)o1 | -10 | 11 | / | 1
O=C(O)CSC1c2ccccc2C(=O)N1Cc1ccccc1 (centres undefined) | 69* | -4 | -13 | 29
O=C(Nc1ccncc1)Nc1ccc(F)cc1F | -10 | -10 | -22 | -5
SMILES | E-sel TNF inh | VCAM1 TNFa inh | HUVEC tox TNFa | cytoskel mod
CCOc1ccc(N2C(=O)C3ON(c4ccccc4)C(c4cccs4)C3C2=O)cc1 (centres undefined) | 8 | / | / | /
COc1cccc(-n2c(SC3CCOC3=O)nc3ccccc3c2=O)c1 (centres undefined) | 96* | 0 | -16 | 3
O=C(C1CC1)N1CCN(C(c2ccccc2)c2ccccc2)CC1 | 14 | -7 | 1 | -6
O=C(O)Cn1ncn(-c2ccc(OC(F)(F)F)cc2)c1=O | -26 | / | / | /
O=C(NC1CC1)c1ccc(S(=O)(=O)NCC2CCCCC2)cc1 | -5 | 51* | 53 | 55*
Cc1cc(C(N)=O)c2cc(Br)ccc2n1 | 8 | -17 | -6 | -3
O=C(O)C1CC=CCC1C(=O)N1CCc2ccccc21 (centres undefined) | -15 | 16 | 5 | -17
COc1ccc(NC(=O)c2cc(-c3ccc(OC)c(OC)c3)on2)cc1OC | 80* | 3 | -12 | 20
O=C(O)CCC(=O)Nc1ccc(Br)c(Cl)c1 | 75* | 19 | -5 | 0
C=CCCCOc1ccc(C(=O)O)cc1 | -7 | 76* | 35 | -37
c1ccc(Nc2ccc3c4c(cccc24)CC3)cc1 | 14 | 4 | -20 | 12
CCOC(=O)C1CCCN(c2ncnc3c2cnn3-c2ccc(OC)cc2)C1 (centres undefined) | / | -19 | -39 | -19
O=C(/C=C/c1cccc([N+](=O)[O-])c1)n1cnc2ccccc21 | 99* | / | / | /
O=C(O)C1CC=CCC1C(=O)N1CCCC1 (centres undefined) | 6 | 82* | 96* | 14
CC(C)n1c(SCC(=O)Nc2nc3c(s2)CCCC3)nc2c1c(=O)n(C)c(=O)n2C | 100* | 1 | -14 | 1
